Data reported in PubChem BioAssay (EPA / NIEHS).
Records with an inconclusive call do not appear. More than one record can exist for a structure, and the calls need not agree. Activity calls are given as the source filed them. Rule for the calls, unless noted: active = hit-call score of the fitted dose curve at least 0.9, where 1 is the maximum; inactive = score below 0.9.

What was measured:
[1] = biological target: Bile acid receptor (Homo sapiens) (UniProt Q96RI1); experiment: ATG_FXR_TRANS: Attagene TRANS-FACTORIAL HepG2 Assay for Farnesoid X Receptor (FXR) (AID 2282979; active = hit-call score of the fitted dose curve at least 0.9, where 1 is the maximum;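 note: hits raise reporter mRNA above DMSO so AC50 marks FXR activation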); conditions: HepG2 Attagene TRANS FXR-GAL4 reporter transcription
Bile acid receptor (Homo sapiens), sequence (Q96RI1 whole entry, looked up, the tested form may be a part): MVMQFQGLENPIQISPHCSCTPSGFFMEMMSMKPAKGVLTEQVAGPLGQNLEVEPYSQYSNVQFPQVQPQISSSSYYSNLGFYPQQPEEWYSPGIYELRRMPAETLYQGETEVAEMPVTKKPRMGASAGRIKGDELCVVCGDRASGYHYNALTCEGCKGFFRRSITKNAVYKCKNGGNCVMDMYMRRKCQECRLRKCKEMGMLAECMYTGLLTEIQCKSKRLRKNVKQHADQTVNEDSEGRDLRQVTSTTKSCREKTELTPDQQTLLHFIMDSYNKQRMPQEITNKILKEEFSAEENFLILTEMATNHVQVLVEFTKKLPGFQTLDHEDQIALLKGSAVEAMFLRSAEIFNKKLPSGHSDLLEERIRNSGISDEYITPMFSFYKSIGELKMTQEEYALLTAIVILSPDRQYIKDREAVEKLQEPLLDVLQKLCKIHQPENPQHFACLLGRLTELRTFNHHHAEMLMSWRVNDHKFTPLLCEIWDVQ
Procedure, shortened: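 HepG2 cells were transiently transfected with GAL4-UAS reporters driven by chimeric NR-Gal4 proteins and dosed for 24 h. Reporter mRNA was quantified by RT-PCR, fluorescent labelling, HpaI digestion and capillary electrophoresis, with gain of signal scored versus DMSO.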

[2] = biological target: Oxysterols receptor LXR-alpha (Homo sapiens) (UniProt Q13133); experiment: ATG_LXRa_TRANS: Attagene TRANS-FACTORIAL HepG2 Assay for human Liver X Receptor alpha (LXRa) (AID 2282980; active = hit-call score of the fitted dose curve at least 0.9, where 1 is the maximum); conditions: HepG2 Attagene TRANS reporter, LXRa transactivation
Oxysterols receptor LXR-alpha (Homo sapiens), sequence (Q13133 whole entry, looked up, the tested form may be a part): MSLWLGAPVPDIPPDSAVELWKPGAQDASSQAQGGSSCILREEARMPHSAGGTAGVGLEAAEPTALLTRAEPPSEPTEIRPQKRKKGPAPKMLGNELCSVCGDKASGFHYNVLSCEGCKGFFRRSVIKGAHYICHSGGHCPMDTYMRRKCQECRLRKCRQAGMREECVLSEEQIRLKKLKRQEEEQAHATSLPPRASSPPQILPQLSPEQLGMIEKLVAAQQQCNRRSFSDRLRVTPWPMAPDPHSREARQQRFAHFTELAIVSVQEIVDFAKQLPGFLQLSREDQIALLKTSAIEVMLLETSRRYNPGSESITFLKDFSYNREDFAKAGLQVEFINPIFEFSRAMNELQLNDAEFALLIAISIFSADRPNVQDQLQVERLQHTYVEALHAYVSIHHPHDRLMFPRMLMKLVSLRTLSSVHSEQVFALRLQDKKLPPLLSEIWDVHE
Procedure, shortened: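 HepG2 cells transiently transfected with GAL4-UAS reporter units for chimeric NR-Gal4 proteins, exposed to chemicals for 24 h. Reporter mRNA quantified by RT-PCR and capillary electrophoresis; gain of signal fitted relative to DMSO.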

[3] = biological target: Oxysterols receptor LXR-beta (Homo sapiens) (UniProt P55055); experiment: ATG_LXRb_TRANS: Attagene TRANS-FACTORIAL HepG2 Assay for human Liver X Receptor beta (LXRb) (AID 2282981; active = hit-call score of the fitted dose curve at least 0.9, where 1 is the maximum); conditions: HepG2 Attagene TRANS GAL4-LXRb reporter, mRNA
Oxysterols receptor LXR-beta (Homo sapiens), sequence (P55055 whole entry, looked up, the tested form may be a part): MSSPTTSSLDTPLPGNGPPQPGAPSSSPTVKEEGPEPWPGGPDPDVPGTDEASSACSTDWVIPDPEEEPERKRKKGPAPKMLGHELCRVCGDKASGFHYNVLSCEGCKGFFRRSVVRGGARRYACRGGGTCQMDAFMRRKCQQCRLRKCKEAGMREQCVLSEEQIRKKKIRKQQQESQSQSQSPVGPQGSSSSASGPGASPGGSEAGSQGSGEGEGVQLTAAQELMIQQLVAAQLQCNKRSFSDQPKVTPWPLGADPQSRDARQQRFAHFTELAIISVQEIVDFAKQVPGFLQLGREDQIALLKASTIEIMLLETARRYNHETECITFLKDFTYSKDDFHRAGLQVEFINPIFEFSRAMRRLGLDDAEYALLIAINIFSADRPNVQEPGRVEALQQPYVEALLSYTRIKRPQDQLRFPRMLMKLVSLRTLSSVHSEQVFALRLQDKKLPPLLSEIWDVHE
Procedure, shortened: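 Liver-derived HepG2 cells transfected with Gal4-responsive reporters were dosed for 24 h. Activation was scored as rise in reporter mRNA, by RT-PCR and capillary electrophoresis, above DMSO baseline.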

[4] = biological target: Hepatocyte nuclear factor 4-alpha (Homo sapiens) (UniProt P41235); experiment: ATG_HNF4a_TRANS: Attagene TRANS-FACTORIAL HepG2 Assay for human Hepatocyte Nuclear Factor 4 alpha (HNF4a) (AID 2282982; active = hit-call score of the fitted dose curve at least 0.9, where 1 is the maximum); conditions: HepG2 HNF4a transactivation reporter, mRNA readout
Hepatocyte nuclear factor 4-alpha (Homo sapiens), sequence (P41235 whole entry, looked up, the tested form may be a part): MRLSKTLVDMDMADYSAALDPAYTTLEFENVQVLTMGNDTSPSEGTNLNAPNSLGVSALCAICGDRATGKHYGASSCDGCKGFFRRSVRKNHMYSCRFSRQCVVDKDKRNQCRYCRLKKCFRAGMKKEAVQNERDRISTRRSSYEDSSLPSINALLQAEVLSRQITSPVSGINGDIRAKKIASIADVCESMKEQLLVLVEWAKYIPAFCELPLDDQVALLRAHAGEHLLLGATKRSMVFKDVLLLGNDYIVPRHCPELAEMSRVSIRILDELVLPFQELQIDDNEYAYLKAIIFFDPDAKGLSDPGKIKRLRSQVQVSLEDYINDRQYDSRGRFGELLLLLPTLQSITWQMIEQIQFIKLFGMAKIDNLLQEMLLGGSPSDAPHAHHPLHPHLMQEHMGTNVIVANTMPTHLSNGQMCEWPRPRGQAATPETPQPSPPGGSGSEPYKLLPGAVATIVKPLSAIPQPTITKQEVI
Procedure, shortened: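 Using HepG2 liver cells transfected with GAL4-UAS reporter units, chemical-induced mRNA increases were assessed after 24 hours. Fluorescent RT-PCR fragments were separated by capillary electrophoresis and compared with DMSO negative controls.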

[5] = ATG_M_06_TRANS: Attagene TRANS-FACTORIAL HepG2 Assay for M06 Transcription Factor (Internal Marker) (AID 2282983; active = hit-call score of the fitted dose curve at least 0.9, where 1 is the maximum); conditions: HepG2 Attagene TRANS M06 internal marker reporter
Procedure, shortened: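 mRNA levels of a reporter transcript, quantified as FAM fluorescence on capillary electrophoresis, served as readout. HepG2 cells expressing exogenous GAL4-chimera reporter constructs were exposed for 24 h. Gain of signal over DMSO was evaluated.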

[6] = ATG_M_32_TRANS: Attagene TRANS-FACTORIAL HepG2 Assay for M32 Transcription Factor (Internal Marker) (AID 2282984; active = hit-call score of the fitted dose curve at least 0.9, where 1 is the maximum); conditions: HepG2 Attagene TRANS M32 internal marker reporter
Procedure, shortened: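 Fluorescence-detected mRNA induction, HepG2 liver cells, 24 h after dosing. Multiple GAL4-UAS reporter units introduced by transient transfection; background-control endpoint analysed for gain of signal against DMSO.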

[7] = biological target: Transcriptional activator Myb (Homo sapiens) (UniProt P10242); experiment: ATG_Myb_CIS: Attagene CIS-FACTORIAL HepG2 Assay for human Myeloblastosis (Myb) Proto-Oncogene Transcription Factor (AID 2282986); conditions: HepG2 Attagene CIS-FACTORIAL Myb reporter transcription; actives raise or lower the signal
Transcriptional activator Myb (Homo sapiens), sequence (P10242 whole entry, looked up): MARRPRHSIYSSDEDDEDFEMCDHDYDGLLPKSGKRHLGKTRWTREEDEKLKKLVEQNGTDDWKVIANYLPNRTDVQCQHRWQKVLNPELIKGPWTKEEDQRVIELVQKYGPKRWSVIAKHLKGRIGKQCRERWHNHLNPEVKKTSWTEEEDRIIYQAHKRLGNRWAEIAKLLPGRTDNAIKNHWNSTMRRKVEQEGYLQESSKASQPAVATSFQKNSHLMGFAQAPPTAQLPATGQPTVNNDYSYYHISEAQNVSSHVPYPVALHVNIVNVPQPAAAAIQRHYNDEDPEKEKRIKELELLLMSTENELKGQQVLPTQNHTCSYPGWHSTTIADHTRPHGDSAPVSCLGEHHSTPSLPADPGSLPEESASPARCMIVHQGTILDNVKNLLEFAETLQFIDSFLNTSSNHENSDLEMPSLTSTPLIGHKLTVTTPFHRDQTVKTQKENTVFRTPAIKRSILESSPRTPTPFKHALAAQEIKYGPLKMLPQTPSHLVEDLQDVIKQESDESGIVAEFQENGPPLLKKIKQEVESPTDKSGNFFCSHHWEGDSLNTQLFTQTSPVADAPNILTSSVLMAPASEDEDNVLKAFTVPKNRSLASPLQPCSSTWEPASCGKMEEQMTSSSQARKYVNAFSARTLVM
Procedure, shortened: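 HepG2 cells were transiently transfected with cis-regulated multiple reporter transcription units reflecting endogenous Myb activity, then exposed to compound for 24 hours. Reporter mRNA was measured by RT-PCR with capillary electrophoresis; bidirectional fitting versus DMSO baseline.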

[8] = biological target: Nuclear respiratory factor 1 (Homo sapiens) (UniProt Q16656); experiment: ATG_NRF1_CIS: Attagene CIS-FACTORIAL HepG2 Assay for human Nuclear Respiratory Factor 1 (NRF1) Orphan Gene (AID 2282987); conditions: HepG2 NRF1 cis-element reporter, Attagene multiplex; actives raise or lower the signal
Nuclear respiratory factor 1 (Homo sapiens), sequence (Q16656 whole entry, looked up): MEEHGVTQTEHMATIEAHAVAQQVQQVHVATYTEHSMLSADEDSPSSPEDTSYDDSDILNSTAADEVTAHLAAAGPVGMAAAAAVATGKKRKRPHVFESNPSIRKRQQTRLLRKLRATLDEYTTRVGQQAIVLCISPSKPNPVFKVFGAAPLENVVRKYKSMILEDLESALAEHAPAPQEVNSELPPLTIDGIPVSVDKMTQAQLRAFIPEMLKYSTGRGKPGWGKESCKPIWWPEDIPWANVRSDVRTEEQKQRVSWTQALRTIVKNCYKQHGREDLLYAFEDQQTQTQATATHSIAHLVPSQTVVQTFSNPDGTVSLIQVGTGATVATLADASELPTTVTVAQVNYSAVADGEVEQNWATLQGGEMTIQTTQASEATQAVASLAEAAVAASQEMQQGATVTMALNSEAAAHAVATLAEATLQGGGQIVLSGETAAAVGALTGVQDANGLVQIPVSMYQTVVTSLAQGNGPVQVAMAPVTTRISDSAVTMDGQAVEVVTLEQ
Procedure, shortened: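 HepG2 cells transiently transfected with multiple reporter transcription units under cis-regulatory promoter control, so endogenous transcription-factor activity is read. After 24 h compound exposure, reporter mRNA quantified by RT-PCR, fluorescent labelling, HpaI digestion and capillary electrophoresis; bidirectional fitting versus DMSO.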

[9] = ATG_NFI_CIS: Attagene CIS-FACTORIAL HepG2 Assay for human Nuclear Factor I (NFI) (AID 2282989); conditions: HepG2 cis-regulatory reporter, NFI response element transcription; actives raise or lower the signal
Procedure, shortened: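 Read-out: reporter mRNA via RT-PCR plus capillary electrophoresis with fluorescence detection. Transiently transfected HepG2 (endogenous TF activity on cis promoters), 24 h compound exposure; gain or loss of signal fitted against DMSO.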

[10] = ATG_Oct_MLP_CIS: Attagene CIS-FACTORIAL HepG2 Assay for human Octamer-Binding Transcription Factor (Oct) (AID 2282993); conditions: HepG2 Attagene cis-factorial Oct reporter, mRNA; actives raise or lower the signal
Procedure, shortened: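 Read-out: reporter mRNA via RT-PCR plus capillary electrophoresis of 6-FAM-labelled fragments. Transiently transfected HepG2, 24 h exposure, endogenous TF activity on cis elements. Gain or loss of signal fitted relative to DMSO.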

[11] = BSK_3C_TissueFactor: BioMAP Diversity Plus: 3C Assay for Tissue Factor Biomarker Activity (AID 2282997); conditions: BioMAP 3C HUVEC, tissue factor biomarker readout; actives raise or lower the signal
Procedure, shortened: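 Tissue Factor measured by ELISA, 24 h after treatment of primary HUVEC in the BioMAP 3C setting.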

[12] = BSK_3C_uPAR: BioMAP Diversity Plus: 3C Assay for Urokinase-type plasminogen activator receptor (uPAR) Biomarker Activity (AID 2282998); conditions: BioMAP 3C HUVEC, uPAR biomarker ELISA; actives raise or lower the signal
Procedure, shortened: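 HUVEC primary cells; 24 h post-dose; uPAR by ELISA; gain or loss of signal fitted bidirectionally vs DMSO baseline.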

[13] = BSK_3C_VCAM1: BioMAP Diversity Plus: 3C Assay for Vascular cell adhesion molecule 1 (VCAM1) Biomarker Activity (AID 2282999); conditions: BioMAP 3C HUVEC, VCAM1 ELISA, cytokine-stimulated; actives raise or lower the signal
Procedure, shortened: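 Vascular primary endothelium (human umbilical vein) was exposed to chemicals and assayed 24 h later. VCAM-1 levels came from ELISA, with DMSO serving as baseline for bidirectional fitting.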

[14] = BSK_4H_Eotaxin3: BioMAP Diversity Plus: 4H Assay for Eotaxin 3 Biomarker Activity (AID 2283000); conditions: primary human endothelial cells (HUVEC); actives raise or lower the signal
Procedure, shortened: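 Eotaxin-3 (CCL26) levels were measured by ELISA in HUVEC primary cultures 24 h post-dosing. Gain or loss of signal was fitted in both directions, with DMSO serving as baseline and negative control.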

[15] = biological target: Myc proto-oncogene protein (Homo sapiens) (UniProt P01106); experiment: ATG_Myc_CIS: Attagene CIS-FACTORIAL HepG2 Assay for human Myelocytomatosis (Myc) Proto-Oncogene Transcription Factor (AID 2282990); conditions: HepG2, Attagene cis-reporter transcription factor activity; actives raise or lower the signal
Myc proto-oncogene protein (Homo sapiens), sequence (P01106 whole entry, looked up): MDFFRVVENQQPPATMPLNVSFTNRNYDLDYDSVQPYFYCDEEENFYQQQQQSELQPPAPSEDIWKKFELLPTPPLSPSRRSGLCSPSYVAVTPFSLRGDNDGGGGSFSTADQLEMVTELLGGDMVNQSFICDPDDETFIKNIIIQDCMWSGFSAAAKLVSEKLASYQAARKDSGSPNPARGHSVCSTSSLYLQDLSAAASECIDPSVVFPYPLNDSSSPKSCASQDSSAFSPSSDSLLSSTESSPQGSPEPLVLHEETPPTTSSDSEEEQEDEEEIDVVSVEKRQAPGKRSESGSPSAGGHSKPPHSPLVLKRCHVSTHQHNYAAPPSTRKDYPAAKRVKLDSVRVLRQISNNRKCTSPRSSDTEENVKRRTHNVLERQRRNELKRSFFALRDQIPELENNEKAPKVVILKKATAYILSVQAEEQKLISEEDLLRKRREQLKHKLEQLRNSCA
Procedure, shortened: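 DMSO-normalised, bidirectionally fitted reporter mRNA signal. HepG2 cells transfected with cis reporter constructs, treated 24 h; transcripts detected by RT-PCR, 6-FAM primer extension and CE.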

[16] = biological target: Cellular tumor antigen p53 (Homo sapiens) (UniProt P04637); experiment: ATG_p53_CIS: Attagene CIS-FACTORIAL HepG2 Assay for human p53 Transcription Factor (AID 2282994); conditions: HepG2 p53 cis-element reporter, Attagene mRNA; actives raise or lower the signal
Cellular tumor antigen p53 (Homo sapiens), sequence (P04637 whole entry, looked up): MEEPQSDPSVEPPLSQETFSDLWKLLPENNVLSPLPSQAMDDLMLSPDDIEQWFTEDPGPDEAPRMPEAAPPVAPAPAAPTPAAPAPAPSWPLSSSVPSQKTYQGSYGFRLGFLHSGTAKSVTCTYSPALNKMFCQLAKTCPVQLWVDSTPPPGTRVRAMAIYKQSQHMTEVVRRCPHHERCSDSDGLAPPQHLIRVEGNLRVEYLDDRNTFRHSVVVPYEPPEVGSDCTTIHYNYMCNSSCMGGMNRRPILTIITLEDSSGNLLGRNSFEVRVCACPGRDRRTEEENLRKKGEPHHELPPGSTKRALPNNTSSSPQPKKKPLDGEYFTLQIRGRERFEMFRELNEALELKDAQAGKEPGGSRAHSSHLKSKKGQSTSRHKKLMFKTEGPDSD
Procedure, shortened: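 Endogenous p53 activity read in transiently transfected HepG2 from a cis-element-driven reporter transcript after 24 h exposure. RNA reverse-transcribed, PCR-amplified, fluorescently labelled and sized by capillary electrophoresis; gain or loss fitted against DMSO baseline.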

[17] = ATG_NF_kB_CIS: Attagene CIS-FACTORIAL HepG2 Assay for human Nuclear Factor Kappa B (NF-kB) (AID 2282991); conditions: HepG2 Attagene cis-factorial NF-kB reporter mRNA; actives raise or lower the signal
Procedure, shortened: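 HepG2 cells transiently transfected with multiplexed cis-element reporter units measuring endogenous transcription factor activity; reporter mRNA read 24 h after dosing by RT-PCR, fluorescent labelling, HpaI digestion and capillary electrophoresis. Bidirectional fit against DMSO baseline.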

[18] = ATG_NRF2_ARE_CIS: Attagene CIS-FACTORIAL HepG2 Assay for human Nuclear Factor Erythroid 2 Related Factor 2 (NFR2) response to Antioxidant Response Elements (ARE) (AID 2282992); conditions: HepG2 Attagene ARE/NRF2 reporter, transcription factor activity; actives raise or lower the signal
Procedure, shortened: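 Endogenous transcription factor activity read out as reporter transcript levels (RT-PCR plus capillary electrophoresis, fluorescence) in transiently transfected HepG2 cells. Measured at 24 h after dosing; gain or loss of signal fitted versus DMSO.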

Measured: AC50

CCN(CC)C(=O)c1cccc(C)c1
not listed: [15] | [16] | [17] | [18]
inactive: all other assays above

CCCN(CCC)C(=O)SCC
not listed: [1] | [17] | [18]
inactive: all other assays above

CCCOC(=O)c1ccc(C(=O)OCCC)nc1
not listed: [15] | [18]
inactive: all other assays above

COC(=O)c1ccccc1C(=O)O
not listed: [1] | [4] | [6] | [15]
inactive: all other assays above

CCNc1nc(N)nc(Cl)n1
not listed: [1] | [4] | [15] | [18]
inactive: all other assays above

Cc1nn(C)c(Oc2ccccc2)c1C=NOCc1ccc(C(=O)OC(C)(C)C)cc1
active: [2] 1.31 µM | [3] 1.88 µM | [9] 0.0424 µM | [18] 0.0249 µM | [10] 0.0401 µM | [12] 7.77 µM | [13] 32.5 µM
inactive: [4] | [6] | [7] | [8] | [16] | [11] | [14]

COC(=O)c1ccc(I)cc1S(=O)(=O)NC(=O)Nc1nc(C)nc(OC)n1
not listed: [1] | [2] | [6] | [17]
inactive: all other assays above

CCC(C)OC(=O)N1CCCCC1CCO (stereo not drawn)
not listed: [1] | [5] | [6] | [15] | [18]
inactive: all other assays above

CCC(O)=C1C(=O)CC(C(=O)O)CC1=O (stereo not drawn)
not listed: [1] | [4] | [15] | [18]
inactive: all other assays above

CCSC(=O)N(CC(C)C)CC(C)C
not listed: [1] | [2] | [4] | [15]
inactive: all other assays above

CC(=O)[C@H]1CC[C@H]2[C@@H]3CCC4=CC(=O)CC[C@]4(C)[C@H]3CC[C@]12C
inactive: [2] | [3] | [5] | [6] | [7] | [8] | [9] | [10] | [16] | [13]
active: [6] 125 µM | [11] 13.1 µM | [12] 5.32 µM | [14] 25.9 µM

CCCCCCC(C)OC(=O)COc1nc(F)c(Cl)c(N)c1Cl (stereo not drawn)
active: [11] 34.4 µM | [12] 37.8 µM | [13] 18.3 µM | [14] 34.2 µM
not listed: [1] | [2] | [3] | [6] | [15]
inactive: all other assays above

CSC(=O)c1cccc2nnsc12
not listed: [1] | [2] | [4] | [15] | [17] | [18]
inactive: all other assays above

C#C[C@]1(O)CC[C@H]2[C@@H]3CCC4=CC(=O)CC[C@@H]4[C@H]3CC[C@@]21CC
inactive: [2] | [3] | [5] | [6] | [7] | [8] | [9] | [17] | [18] | [10] | [16] | [11] | [12] | [13] | [14]
active: [18] 52.1 µM

CCCOC(=O)NCCCN(C)C
not listed: [1] | [4] | [5] | [6] | [15] | [17]
inactive: all other assays above
